The AC50 is the midpoint of the concentration-response curve, whichever way the signal moves.

Activity calls are given as the source filed them. The calls were made as follows: active = hit-call score of the fitted dose curve at least 0.9, where 1 is the maximum; inactive = score below 0.9.

Read-out in this test: matrix metalloproteinase-10 (MMP10), MMP10 (gene 4319)
The test is described as follows: LTEA_HepaRG_MMP10: Life Technologies and Expression Analysis (LTEA) Assay for matrix metalloproteinase-10 (MMP10) using HepaRG (AID 2283517). As to conditions: mRNA level, 48 h; actives raise or lower the signal. On the procedure:
LTEA_HepaRG is a cell based, multiplexed-readout assay that uses HepaRG, a human liver cell line, with measurements taken at 48 hours after chemical dosing on a 96-well plate.LTEA_HepaRG_MMP10 is one of 102 assay component(s) measured in the LTEA HepaRG cell culture assay. It is a marker of Fibrosis.Data from the assay component LTEA_HepaRG_MMP10 was analyzed into 1 endpoint. This assay endpoint, LTEA_HepaRG_MMP10, was analyzed with bidirectional fitting relative to DMSO as the negative control and baseline of activity. Using a type of inducible reporter, measures of mRNA induction for gain or loss-of-signal activity can be used to understand regulation of transcription factor activity. To generalize the intended target to other relatable targets, this assay endpoint is annotated to the protease intended target family, where the subfamily is matrix metalloproteinase.
A total of 1060 chemcials from the ToxCast library were tested in eight-point concentration-response experiments. Cell culture and cytotoxicity assays were conducted at Thermo Fisher Scientific's Custom Services facility (Madison, WI). A single lot of human HepaRG cells (Thermo Fisher Scientific, Frederick, MD) was used for the cell culture experiments. 96-well format collagen type I coated plates of human HepaRG cells were prepared using established methods. Briefly, cryopreserved HepaRG cells were thawed, plated at a density of approximately 100,000 cells/well in HepaRG Thaw, Plate, and General Purpose media (HPRG770, Thermo Fisher Scientific), and incubated for 48 hours. 0.5% DMSO was selected as vehicle control to balance the requisite need of DMSO in HepaRG cultures to maintain differentiation (for example, baseline metabolism, proportions of hepatocytes vs. cholangiocytes), while enabling further hepatic receptor pathway activation (for example, PXR and CAR) in response to chemical exposure. 48 hours after plating, the culture medium was replaced with HepaRG Serum-Free Incudtion Media. Cells were exposed to each test chemical in duplicate and maintained in CO2 incubators for another 48 hours. Chemical plates were thawed to room temperature and 200x concentrations of treatment groups were prepared. 8-point conentration-reponse curves were made with the highest exposure at 100 uM, followed by half-log dilutions, all in 0.5% DMSO. Each test plate contained variouse controls, induction positive controls (1mM phenobarbital), cytotoxicity positive controls ([…] aflatoxin B1), vehicle controls (0.5% DMSO), and total lysis controls (0.5% DMSO). Cell morphology images were taken using an Essen IncuCyte FLR automated microscope, with six 96-well plates imaged in about 24 minutes. Images were captured and exported and JPEG files. Spent culture media was transfered to black-well plates for the LDH assay, and remaining media was sorted at -80 C for later use. Cells were treated with RLT buffer and frozen until shipped for gene expression analysis. Total RNA was isolated from the cell suspension in 75 uL of Buffer RLT (Qiagen, Germantown, MD 20874) by Quintiles/Expression Analysis (Durham, NC) using a custom isolation procedure. Total RNA from each plate well was transferred to a preamplification plate. Fluidigm's 96.96 Dynamic ArrayTM (Fluidigm, Amsterdam, the Netherlands) technology was used for gene expression analyses by quantitative reverse transcription polymerase chain reaction (qRT-PCR, performed by Quintiles/Expression Analysis, Durham, NC)89. Standard TaqManTM Assays (Applied Biosystems/ThermoFisher Scientific, Foster City, CA) were used to assess the expression of 93 genes selected based on their selectivity and sensitivity to important hepatic receptors known to be modulated by environmental chemicals; importance in human hepatocyte functionality; and hepatotoxicity. […]
In the case of `CC1(C)C(=O)NC(=O)N1CO`, the molecule was called inactive.
Same read-out and setting: the value for `CCCCCCCC(=O)OC` was “inactive”.
Still for that read-out and setting: the value for `O=C1O[C@H]([C@H](O)CO)C(O)=C1O` was “inactive”; that for `CC(C)OC(=O)C(C)(C)Oc1ccc(C(=O)c2ccc(Cl)cc2)cc1` was “inactive”; that for `O=C1CCCCC1` was “inactive”.
Consider `CCCCCCC(C=O)=Cc1ccccc1`, for which the call was inactive.
For the molecule `CN(C)CCCN(C)CCCN(C)C`, the result was inactive.
The same measure, in the same setting: the value for `CCc1nc(N)nc(N)c1-c1ccc(Cl)cc1` was “inactive”; that for `NC1CCCCC1` was “inactive”.
Take `O=C(O)c1[nH]n(-c2ccc(S(=O)(=O)O)cc2)c(=O)c1N=Nc1ccc(S(=O)(=O)O)cc1`: the result was inactive.
On the same count and under the same terms, the value for `COC(=O)CCC(=O)OC` was “inactive”; that for `CO[C@@H]1COCC[C@@H]1N[C@@H]1CC[C@@](C(=O)N2CCc3ncc(C(F)(F)F)cc3C2)(C(C)C)C1` was “inactive”; that for `N[C@@H](Cc1c[nH]c2ccccc12)C(=O)O` was “inactive”.
The same measure, in the same setting: the value for `CCCCOC(=O)CCCCC(=O)OCCCC` was “inactive”; that for `Cc1cn([C@H]2C=C[C@@H](CO)O2)c(=O)[nH]c1=O` was “inactive”; that for `COc1ccc(C(=O)Nc2nc3ccccc3c(NCc3ccccc3)c2C#N)cc1` was “inactive”.
On the same count and under the same terms, the value for `CN(C)C(=O)NC1(c2ccccc2)CCN(CC[C@@]2(c3ccc(F)c(F)c3)CN(C(=O)c3ccccc3)CCO2)CC1` was “inactive”; that for `Oc1ccccc1O` was “inactive”.
`CC(C)c1cccc(C(C)C)c1NC(=O)NS(=O)(=O)c1cc(C(C)(C)O)co1`: the outcome was inactive.
Regarding `CCN(CC)CCOc1ccc(C(=C(Cl)c2ccccc2)c2ccccc2)cc1`, the AC50 is 28.8 µM (active).
Turning to `CC(=O)O[C@]1(C(C)=O)CC[C@H]2[C@@H]3C=C(Cl)C4=CC(=O)[C@@H]5C[C@@H]5[C@]4(C)[C@H]3CC[C@@]21C`, the result was inactive.
For `S=c1[nH]c2ccccc2s1`, the call was inactive.
Still for that read-out and setting: the value for `CC(=O)[C@@]1(O)CC[C@H]2[C@@H]3CCC4=CC(=O)CC[C@]4(C)[C@H]3CC[C@@]21C` was “inactive”; that for `CCCCCCCCCCCCCCOS(=O)(=O)O` was “inactive”.
With `O=C(NS(=O)(=O)/C=C/c1cccs1)c1ccc(F)cc1Br`, the call was inactive.
Still for that read-out and setting: the value for `NCCOCCOCCN` was “inactive”; that for `Cn1cnc2c1c(=O)[nH]c(=O)n2C` was “inactive”; that for `CC(C)c1cccc(C(C)C)c1` was “inactive”.
The same measure, in the same setting: the value for `CC(N)=O` was “inactive”; that for `O=C1NC(=O)C(c2ccccc2)(c2ccccc2)N1` was “inactive”; that for `CCC(C)N(C)C(=O)c1cc2ccccc2c(-c2ccccc2Cl)n1` (stereo not given) was “inactive”.
`Cc1ccc(C(C)(C)C)c(O)c1`: the call was inactive.
The same measure, in the same setting: the value for `O=C1c2c(O)cccc2Cc2cccc(O)c21` was “inactive”; that for `O=C(O)CC(O)(CC(=O)O)C(=O)O` was “inactive”; that for `C/C=C/c1ccc(OC)cc1` was “inactive”.
Still for that read-out and setting: the value for `NC=O` was “inactive”; that for `O=[Si]=O` was “inactive”.
On to `Cc1c(C)c2c(c(C)c1O)CCC(C)(COc1ccc(CC3SC(=O)NC3=O)cc1)O2` (stereo not given), for which the concentration at half-maximal activity (AC50) is 48.5 µM (active).
Regarding `O=C(N[C@@H](c1ccccc1)[C@@H]1CCCCN1)c1cccc(C(F)(F)F)c1Cl`, the AC50 is 35 µM (active).
On to `CC(COCC(C)OC(=O)c1ccccc1)OC(=O)c1ccccc1` (stereo not given), for which the outcome was inactive.
